Laboratory results published in ChEMBL document CHEMBL3988442, “University of Dundee, Small-Polar-MMV Screening Library” (2021).

Target: AMP-activated protein kinase, AMPK (Homo sapiens) (UniProt P54646+O43741+P54619+Q9UGJ0+Q9Y478+Q13131+Q9UGI9)
Assay: AMP-dependent Kinase enzyme assay. An in vitro enzyme assay that detects ADP turnover that is directly proportional to AMPK activity. This uses naive AMPK that is activated during the assay with MK-8722
Format: functional
Design: scale not given: direction of the effect not stated beside the values
Conditions: 30 µM

SMILES | Percent Effect [%]
CC(C)N(CC(=O)Nc1cccc(C#N)c1)C1CC1 | 0.161
O=C(CCCn1ccnc1)NC1CCCN(c2ccccc2Cl)C1 (stereo not given) | 6.12
CCC(C)NC(=O)c1sccc1-n1cnnn1 (stereo not given) | 9.35
COc1ccc(OCc2nc3cc4c(cc3c(=O)o2)OCCCO4)cc1 | -6.13
Cc1noc(C)c1-c1cccc(C2CCN(S(=O)(=O)N(C)C)CC2)n1 | 5.6
CC(CO)NC(=O)Nc1ccc(CC#N)cc1 (stereo not given) | -1.29
Cc1nn(C)c2ncnc(NCc3nncn3C3CCCCC3)c12 | 10.1
CN(CC(=O)NCCc1ccccn1)C(=O)c1cccs1 | 4.43
O=C(NCc1ccccn1)c1cc2n(n1)CCNC2 | 11.8
Cc1nc(N)c2ccc(C3CCCN3)nc2n1 (stereo not given) | 10.9
CC1CCCCN1C(=O)COc1nc(C(C)(C)C)no1 (stereo not given) | -0.675
Cc1cc(CN(CC(N)=O)CC(C)C)on1 | -2.52
CC(C)n1cc(CN(Cc2ccsc2)CC2CCCO2)cn1 (stereo not given) | 5.12
CC(Cc1cccc(F)c1)C(=O)NS(=O)(=O)c1ccc2c(c1)OCCO2 (stereo not given) | 3.32
COc1ncc(CN2CCC3(CCNC(=O)CC3)CC2)cn1 | -1.6
COCCn1ccnc1C1CCN(C(=O)CSc2nnc(C)s2)CC1 | 7.22
CC1CCCCN1C(=O)COc1nc(Cc2ccc(F)cc2)no1 (stereo not given) | 2.51
CC(C)c1ccccc1NC(=O)N1C[C@@H]2CC[C@H](C1)N(C)C2=O | -7.67
Cc1cc(CNC(=O)N2CCOC(c3ccccc3Cl)C2)no1 (stereo not given) | -7.62
c1cc(CN2CCC[C@@H](Cn3nnc(-c4cnccn4)n3)C2)ccn1 | 6.31
